The campaign covered roughly 370,000 compounds. About 2,300 (0.62%) were called active. The sample as a whole holds a higher share of actives than the screen did. Values without a mark were called inactive.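 Rule for the calls: active = inhibition above a per-campaign cutoff equal to the mean of compounds falling between control-based bounds plus 3 SD (cut at about 20% in these data); inactive = the rest.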
target: Disintegrin and metalloproteinase domain-containing protein 10 (Homo sapiens) (UniProt O14672); test: human ADAM10 inhibitors, primary screen, biochemical, QFRET, HTS (AID 720582); conditions: recombinant ADAM10, EDANS/DABCYL FRET peptide cleavage, 3 h; at 7 µM; stronger effect = higher value;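 note: 0% = DMSO wells while the 100% control is not disclosed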
Sequence (O14672 214-748 limits assumed): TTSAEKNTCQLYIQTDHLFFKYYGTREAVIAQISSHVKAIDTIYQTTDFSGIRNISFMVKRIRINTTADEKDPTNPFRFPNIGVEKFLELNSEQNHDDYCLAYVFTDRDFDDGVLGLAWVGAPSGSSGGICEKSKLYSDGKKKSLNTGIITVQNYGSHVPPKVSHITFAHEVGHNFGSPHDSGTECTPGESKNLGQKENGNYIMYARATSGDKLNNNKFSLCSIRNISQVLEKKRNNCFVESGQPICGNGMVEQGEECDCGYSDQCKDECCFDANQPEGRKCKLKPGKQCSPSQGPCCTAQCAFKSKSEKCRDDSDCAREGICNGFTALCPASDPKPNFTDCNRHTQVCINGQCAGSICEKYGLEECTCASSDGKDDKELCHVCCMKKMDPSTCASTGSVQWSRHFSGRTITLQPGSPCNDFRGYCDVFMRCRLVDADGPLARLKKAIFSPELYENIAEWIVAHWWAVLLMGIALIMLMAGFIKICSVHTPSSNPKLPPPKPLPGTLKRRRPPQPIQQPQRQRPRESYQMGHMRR

Row | Compound | inhibition
1 | Cc1ccccc1NC(=O)C1CCN(c2ncccn2)CC1 | -49.2%
2 | COc1ccc(NS(=O)(=O)c2ccc(N3CCOCC3)c(NC(=O)c3ccccc3Br)c2)cc1 | 6.43%
3 | Cc1ccc(-c2nnc(SCC(=O)Nc3ccc(Oc4ccccc4)cc3)n2Cc2ccco2)cc1 | 17.8%
4 | COc1ccc(-c2cc(-c3nnc(SCC(=O)Nc4cccc5ccccc45)n3N)[nH]n2)cc1 | -7.36%
5 | C=CCC[C@@H](Cc1ccc(F)cc1)C(=O)O[C@H](CNC(=O)[C@H](CC=C)CC(=O)N(CCO)Cc1ccccc1)c1ccccc1 | 31.3% (active)
6 | COc1ccc(-n2c(SCC(=O)NC3CCCC3)nnc2-c2ccncc2)cc1 | -6.99%
7 | O=C(Nc1cc(Cl)cc(Cl)c1)OCCN1CCCC12CCC(c1ccccc1)CC2 (stereo not drawn) | 4.69%
8 | CCOc1ccc(/C=N/NC(=O)C(C)Sc2ccccn2)cc1OCC (stereo not drawn) | -1%
9 | CC(N=Cc1nc(-c2ccccc2)oc1O)c1ccccc1 (stereo not drawn) | 21% (active)
10 | CC(NC(=O)COc1ccccc1)C(=O)NC1=NCCS1 (stereo not drawn) | -1.01%
11 | CN(CCO)c1cccc2c1S(=O)(=O)N(Cc1cn(Cc3ccc(C(F)(F)F)cc3)nn1)Cc1ccccc1O2 | -6.76%
12 | CN1C(=O)C(CC(=O)Nc2ccccc2)S/C1=N/c1nccs1 (stereo not drawn) | 8.04%
13 | O=C(CCNS(=O)(=O)c1ccccc1C(F)(F)F)NCc1ccc2c(c1)OCO2 | 4.73%
14 | c1ccc2c(CCN3CCNC[C@H]3Cc3cccc4ccccc34)cccc2c1 | 79% (active)
15 | CCCCCc1c(-c2cccc(Br)c2)ncn1CCc1ccccc1OC | -0.06%
16 | CCOc1ccc(-n2c(SCC(=O)Nc3cc(C)c(NC(=O)c4ccccc4)cc3OC)nnc2-c2cccs2)cc1 | 17.4%
17 | O=C(NCc1ccccc1)c1onc(CSc2nc3ccccc3[nH]2)c1C(=O)NCc1ccccc1 | 23.5% (active)
18 | CC(=O)N1CCCN(C2=Nc3ccccc3Sc3ccccc32)CC1 | 1.32%
19 | c1cncc(CNc2ccnc(-c3ccc4c(c3)OCO4)n2)c1 | -4.61%
20 | CN(C)c1ccc(NC(=S)N(CCc2ccccc2)C2CC(=O)N(c3c(Cl)cccc3Cl)C2=O)cc1 (stereo not drawn) | 11.2%
21 | O=C(c1ccccc1)c1ccc(-c2ccccc2C(=O)NC2CCCCN(Cc3ccc(Cl)cc3)C2=O)cc1 (stereo not drawn) | 0.76%
22 | N#Cc1cccc(NC(=O)C2CCCN(C(=O)c3ccc(Cl)cc3)C2)c1 (stereo not drawn) | -3.16%
23 | C[C@H]1CCC/C=C/C(=O)c2c(O)cc(O)cc2CC(=O)O1 | -6.63%
24 | Cc1ccccc1-n1c(SCC(=O)Nc2cccc3ccccc23)nc(O)cc1=O | 27% (active)
25 | Cc1cc(NS(=O)(=O)c2ccc(NC(=O)CSc3nnc(-c4ccc(C(C)(C)C)cc4)n3Cc3ccco3)cc2)nc(C)n1 | 5.55%
26 | N/C(Cc1ccc([N+](=O)[O-])cc1)=N\OC(=O)C1CCCCC1 | -1.46%

Row | Compound | inhibition
27 | CCOC(=O)c1csc(NC(=O)Nc2cccc(OC)c2)n1 | 0.5%
28 | C=CCN1C(C(=O)OC)CN(Cc2cn(Cc3ccccc3)nn2)CCS1(=O)=O (stereo not drawn) | 2.91%
29 | COc1ccc(-n2c(COc3ccc(C)cc3)nnc2SCC(=O)Nc2ccc(Oc3ccccc3)cc2)cc1 | -2.63%
30 | O=S(=O)(c1ccccc1)N(Cc1cccc(F)c1)c1ccccc1 | 22.7% (active)
31 | C[C@H](C(=O)N(C)c1ccccc1)[C@@H](O)c1ccc2ccccc2c1 | -0.77%
32 | Cn1c(Nc2ccccc2)cc(=O)n(C)c1=O | 7.08%
33 | O=C(COC(=O)CCCSc1nc2ccccc2[nH]1)Nc1ccc(Oc2ccccc2)cc1 | 23.7% (active)
34 | COC(=O)c1ccccc1Sc1c(/C=N/OCc2ccc(Cl)cc2)c(C(F)(F)F)nn1C | -2.32%
35 | C[C@H](NC(=O)c1nc[nH]c1C(=O)NCC(=O)OC(C)(C)C)c1ccccc1 | 4.61%
36 | CC1(C)C=Cc2c(ccc3c2OC[C@@H](c2ccc(O)cc2O)C3)O1 | 26.4% (active)
37 | O=C(COC(=O)Cc1c[nH]c2ccccc12)NCCc1ccccc1 | 7.22%
38 | C[C@H]1CN(c2ccc(Br)cc2)C(=O)[C@@H]1CC(=O)Nc1ccc(Br)cc1 | -2.69%
39 | Cc1cc(C(=O)NN=C/C=C/c2ccco2)n[nH]1 | -13.7%
40 | O=C(CSc1nnc(COc2ccccc2)n1Cc1ccco1)c1ccc2ccccc2c1 | 9.91%
41 | C=C(C)C1CC23C(=O)C4(C(=O)c5ccccc5)C[C@@]5(C)CCC(CC2C1(C)C)(C4=O)C35OC (stereo partly drawn) | -9.26%
42 | COc1ccccc1CC1(C)C(=O)Nc2ccc(OC(F)(F)F)cc21 (stereo not drawn) | 22.6% (active)
43 | CCOC(=O)[C@]12CCCCC/C=C\1N(Cc1ccc(OC)cc1)C(=O)[C@H]2CC(=O)NCCCN1CCCC1=O | -0.03%
44 | CCN1C(=O)[C@H]2[C@@H](c3ccc(C(F)(F)F)cc3)N[C@]3(CCCN(Cc4ccc(Br)cc4)C3=O)[C@H]2C1=O | 2.63%
45 | C=CCC[C@@H](Cc1ccc(F)cc1)C(=O)OC[C@@H](C)NC(=O)[C@H](CC=C)CC(=O)N(CCO)Cc1ccccc1 | 8.58%
46 | Cc1ccc(O)c(-c2cc(C(=O)NCc3ccccc3)[nH]n2)c1 | 12.6%
47 | N[C@@H](Cc1ccccc1)C(=O)N1CCC[C@@H]1C(=O)N1CCC2CCN(S(=O)(=O)c3ccccc3)CC21 (stereo partly drawn) | -2.11%
48 | COc1ccc(C(=O)OCCN2CCN(C3CN(Cc4cn(Cc5ccccc5F)nn4)S(=O)(=O)C3)CC2)cc1OC (stereo not drawn) | -2.27%
49 | FC(F)(F)c1cccc(Cn2ccc3ccc(-c4ccc5ccn(Cc6ccccc6)c5c4)cc32)c1 | -38.5%
50 | COC(=O)N(NC(=O)C(O)(C(C)C)C(C)C)c1ccccc1 | -0.6%
51 | Nn1c(SCC(=O)N2c3ccccc3Sc3ccccc32)nnc1-c1n[nH]c2c1CCC2 | -5.44%
52 | c1coc(CCNc2ncnc3ccc(-c4ccc5c(c4)OCO5)cc23)c1 | -144%

Row | Compound | inhibition
53 | O=C1[C@H]2[C@@H](c3ccc(C(F)(F)F)cc3)N[C@]3(CCCN(Cc4ccc(Cl)cc4)C3=O)[C@H]2C(=O)N1Cc1ccccc1 | 17.5%
54 | O=C(CC1SC(=Nc2ccccc2)N(Cc2ccccn2)C1=O)Nc1cccc(Cl)c1 (stereo not drawn) | 21.2% (active)
55 | COc1cc(Cl)c(S(=O)(=O)N2CCN(Cc3ccc4c(c3)OCO4)CC2)cc1Cl | 45.9% (active)
56 | O=C(COC(=O)COc1ccccc1F)Nc1cccc(S(=O)(=O)N2CCCCC2)c1 | -11.9%
57 | Cc1ccc(CC2(C)C(=O)Nc3ccc(OC(F)(F)F)cc32)cc1 (stereo not drawn) | 5.38%
58 | CCN1C(=O)[C@H]2[C@@H](c3ccc(C)cc3)N3C(=O)N(c4cccc(Br)c4)C(=O)[C@@]3(CC)[C@H]2C1=O | 4.57%
59 | COC(=O)[C@@]12C[C@@H](CC(=O)NCCCCc3ccccc3)C(=O)N(Cc3ccccc3)C1=CCC(C)(C)C2 | 14.6%
60 | O=C(NCCc1c[nH]c2ccc(Cl)cc12)c1ccc([N+](=O)[O-])cc1 | -1.95%
61 | O=C(CSc1nc2ccccc2o1)N/N=C/c1ccccc1C(=O)O | 5.59%
62 | COc1cc(Cl)cc(C2NC(=O)NC(C)=C2C(=O)NCc2ccccc2)c1O (stereo not drawn) | -4.94%
63 | Cn1c(CNc2nc(-c3ccccc3)cs2)nnc1SCC(=O)c1ccccc1 | 35% (active)
64 | O=S1(=O)c2c(NCc3ccco3)cccc2Oc2ccccc2CN1Cc1cn(Cc2cccc(C(F)(F)F)c2)nn1 | -9.48%
65 | COc1ccccc1NS(=O)(=O)c1ccc(C)c(C(=O)NNC(=O)c2csc(N3CCOCC3)n2)c1 | 8.51%
66 | Cc1[nH]nc(-c2ccc(OCc3cnn(-c4ccccc4)c3)cc2O)c1Oc1ccc(Cl)cc1 | -10.7%
67 | Cc1ccc(NS(=O)(=O)c2ccc(C)c(NC(=O)COc3ccc4ccccc4c3)c2)c(C)c1 | 21.2% (active)
68 | CCOc1cc(/C=N/NC(=O)c2cc(-c3ccccc3)nc3ccccc23)ccc1O | 22.1% (active)
69 | Cc1ccc(-c2nc(C3CCCN(S(=O)(=O)c4ccc(Br)s4)C3)no2)cc1 (stereo not drawn) | -6.94%
70 | C[C@@H](NC(=O)c1nc[nH]c1C(=O)N1CCN(C(=O)OC(C)(C)C)CC1)c1ccccc1 | -5.64%
71 | C[C@@H]1CN([C@@H](C)CO)C(=O)c2cccc(NC(=O)Nc3cccc4ccccc34)c2O[C@H]1CN(C)S(=O)(=O)c1ccccc1F | -24.8%
72 | O=C(CNCc1ccc(F)cc1)Nc1ccccc1-c1ccccc1 | 4.85%
73 | O=C(CSc1nc2ccccc2n1Cc1ccccc1)NNC(=S)Nc1ccccc1 | 12.5%
74 | COC[C@@H]1CCCN1c1ccc2c(c1)O[C@H](C)CCN(C1CC1)S2(=O)=O | -3.66%
75 | CCC(=O)OCc1c(C(F)(F)F)nn(C)c1Oc1cccc(C(F)(F)F)c1 | -6.05%
76 | COc1ccc(NC(=S)NCC2CCN(c3ccc(OC)cc3)C2)cc1 (stereo not drawn) | 7.62%
77 | CCOc1ccc(Nc2oc(Cc3ccccc3)nc2C#N)cc1 | 23.6% (active)
78 | CCCCOCCCNC(=O)C[C@H]1C[C@@]2(C(=O)OC)C(=C[C@H](COCc3ccccc3)O[C@@H]2C)N(Cc2cccc3ccccc23)C1=O | 11.9%

From PubChem BioAssay AID720582 (The Scripps Research Institute Molecular Screening Center, 2013)
